Test results published in PubChem BioAssay (NCI).
The panel holds about 79,000 compounds, 15% with a hit somewhere; the sample as a whole holds those more often. No stated cut-off is given here; in the data, active means growth inhibition above about 70%; inactive means the rest.

Experiments:
[1] = NCI Yeast Anticancer Drug Screen. Data for the rad50 strain (AID 155);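 further: 0% = growth of vehicle-only cultures of the same strain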; details: S. cerevisiae rad50 strain growth inhibition; at 50.0 µM; stronger effect = higher value
In short: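 Inhibition values express reduced yeast growth in compound-treated cultures relative to vehicle-treated controls.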

[2] = NCI Yeast Anticancer Drug Screen. Data for the mec2-1 strain (AID 157); details: S. cerevisiae mec2-1 strain, at 50.0 µM, stronger effect = higher value
In short: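 Test agents were screened against the mec2-1 yeast strain, with defined DNA repair or cell cycle alteration. Growth was scored as inhibition against vehicle-only controls.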

[3] = NCI Yeast Anticancer Drug Screen. Data for the sgs1 mgt1 strain (AID 161);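 further: 0% = growth of cultures given vehicle only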; details: S. cerevisiae sgs1 mgt1 strain, at 50.0 µM, stronger effect = higher value
In short: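 Read-out: growth inhibition vs vehicle controls. Cells: mutant yeast strain deficient in DNA damage repair.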

[4] = NCI Yeast Anticancer Drug Screen. Data for the cln2 rad14 strain (AID 165);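 further: 0% = growth equal to vehicle treated cultures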; details: S. cerevisiae cln2 rad14 strain, at 50.0 µM, stronger effect = higher value
In short: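 Growth of compound-exposed yeast (cln2 rad14 genotype) measured and expressed as inhibition relative to vehicle.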

[5] = NCI Yeast Anticancer Drug Screen. Data for the bub3 strain (AID 167); details: S. cerevisiae bub3 mutant strain, at 50.0 µM, stronger effect = higher value
In short: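 Steps: expose the mutant yeast strain to compound; grow alongside vehicle-treated cultures; measure growth; express inhibition against the vehicle cultures.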

[6] = NCI Yeast Anticancer Drug Screen. Data for the mlh1 rad18 strain (AID 175); details: S. cerevisiae mlh1 rad18 strain growth inhibition; at 50.0 µM; stronger effect = higher value
In short: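 In this whole-cell yeast screen, a strain with altered DNA damage repair is challenged with compound, and its growth is measured against matched vehicle-treated controls.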

Measured: growth inhibition

COC(=O)c1c[nH]c(C=O)c1C
inactive: [1] 15.8% | [2] -0.7% | [3] -6.95% | [4] -67.8% | [5] 8.3% | [6] 8.8%

CCN=C(c1ccccc1)N(O)c1ccccc1
inactive: [1] -10.7% | [2] 9.2% | [3] -3.15% | [4] 6.35% | [5] 7.7% | [6] -14.1%

O=C(O)CC(SSCc1ccccc1)C(=O)O (centres undefined)
inactive: [1] 5.1% | [2] 16.6% | [3] -4.15% | [4] -12.2% | [5] 12.7% | [6] 20.8%

COc1ccc(-c2oc(/C=N/NC(N)=S)c([N+](=O)[O-])c2-c2ccc(OC)c(OC)c2)cc1OC
inactive: [1] 44.6% | [2] 22.8% | [3] 44% | [4] 24.4% | [5] 28.9% | [6] 34.6%

CCCCCCCCCCCCCCCCOCC(COS(C)(=O)=O)OS(C)(=O)=O (centres undefined)
inactive: [1] 20% | [2] 2.15% | [3] 12.2% | [4] 33.3% | [5] 7.9% | [6] 1.5%

Cc1cc(-n2cnc3c(Cl)ncnc32)ccc1N
inactive: [1] 10.8% | [2] 5.3% | [3] 0.95% | [4] 5.05% | [5] 10.8% | [6] -9.1%

CC(=O)c1ccc2cc(Cl)ccc2c1
inactive: [1] 30.2% | [2] 3.45% | [3] 3.5% | [4] -29.9% | [5] 0.35% | [6] 4.2%

CC(=O)Nc1ccc(NC(=O)Nc2cccc(C(C)=O)c2)cc1
inactive: [1] 7.3% | [2] 27.2% | [3] 9.35% | [4] 0.3% | [5] 22.6% | [6] 28.6%

C/C(N=NC(=S)N(C)C)=C1\C=CC=CN1O
inactive: [1] -0.25% | [2] 11.8% | [3] 8.1% | [4] 55.6% | [5] 23.1% | [6] 38.9%

C#CCNC(=O)NCCCl
inactive: [1] 18.9% | [2] -3.45% | [3] -0.3% | [4] -34.1% | [5] 27.9% | [6] 2.65%

COc1ccc(C(=O)N=C(N)n2nc(C)cc2C)cc1
inactive: [1] -37.8% | [2] -1.35% | [3] -1% | [4] -16.1% | [5] 31.9% | [6] -0.75%

CC(=O)Nc1ccc(OCc2ccccc2)cc1[N+](=O)[O-]
inactive: [1] 20.5% | [2] -11.9% | [3] 9.75% | [4] 10.2% | [5] 6.85% | [6] 28.2%

CC(=O)OC[C@]1(C)CCCC2(C)C1CCC1C=C(C)[C@H]3CCC12C3 (some centres undefined)
inactive: [1] 2.05% | [2] -2.85% | [3] -17.8% | [4] -1.65% | [5] -3.1% | [6] 11.3%

CN1CCN(C(=S)N(C(=O)c2ccc(Cl)cc2)c2ccccc2)CC1
inactive: [1] -49.2% | [2] -36.5% | [3] -20.6% | [4] -6.8% | [5] 4.65% | [6] -7.25%

N=C1N=Nc2nc(CC(=O)c3ccc(Cl)cc3Cl)c(O)n21
inactive: [1] -9.8% | [2] -8.35% | [3] 1.05% | [4] -31.5% | [5] -11.8% | [6] -37.6%

Cc1cc(C)nc(NS(=O)(=O)c2ccc(Nc3c4ccccc4nc4c(C(=O)Nc5ccc(S(=O)(=O)Nc6cc(C)on6)cc5)cccc34)cc2)n1
inactive: [1] 28.8% | [2] 17.6% | [3] 32.2% | [4] 31.7% | [5] 11.4% | [6] 38.9%

COc1ccc2c(c1)C1(C)CCCC(C)(C(N)=O)C1CC2 (centres undefined)
inactive: [1] 0.1% | [2] -15.8% | [3] -8.05% | [4] 8.95% | [5] -12.2% | [6] -24.7%

S=c1nc[nH]c2c1CNC2
inactive: [1] -8.2% | [2] 10.9% | [3] -5.4% | [4] 1.7% | [5] 5.25% | [6] -6.15%

CCN(CC)C(=O)Cn1c(C)cc2ccccc21
inactive: [1] -18.1% | [2] -18.1% | [3] 7.9% | [4] -2.75% | [5] 8% | [6] -13.6%

O=C(Nc1ccc(F)cc1)c1ccc(Cl)cc1Cl
inactive: [1] -7.4% | [2] -28.4% | [3] -9% | [4] 13.7% | [5] -4.2% | [6] -2.35%

COc1ccc(/C=C/C(=O)c2ccc(F)cc2)cc1
inactive: [1] 8.85% | [2] -16.4% | [3] -12.4% | [4] -35.4% | [5] -6.5% | [6] 10.2%

O=c1cc(N2CCOCC2)n2c(ccc3ccccc32)n1
inactive: [1] -17.9% | [2] -2.4% | [3] -10.4% | [4] 13.2% | [5] 22% | [6] -2.6%

COC1(OC)C2(Cl)C(Cl)=C(Cl)C1(Cl)C1C=CC=CC12 (centres undefined)
inactive: [1] -19.9% | [2] -14.2% | [3] -14.3% | [4] 5.55% | [5] -18.6% | [6] -35.3%

N#CCCNC=O
inactive: [1] -7.15% | [2] 0.4% | [3] -8.7% | [4] -7% | [5] 6.3% | [6] -4.95%

CC1=C(C)C(N(C)C)CS(=O)(=O)O1 (centres undefined)
inactive: [1] 6.35% | [2] -18.4% | [3] -0.7% | [4] -47% | [5] -11.2% | [6] -7.9%

Cc1ccc(S(=O)(=O)CN2CCC(=O)c3ccccc32)cc1
inactive: [1] 20.4% | [2] 12.6% | [3] -6.4% | [4] 11.4% | [5] 15.4% | [6] 0.25%

CCCCCN(C(=O)CCC)c1ccccc1
inactive: [1] 45.8% | [2] 8.5% | [3] 24.5% | [4] 17.7% | [5] 3.2% | [6] 41.8%

CSc1nc(NC2OC(CO)C(O)C(O)C2O)c(Br)c(=O)n1C (centres undefined)
inactive: [1] 0.4% | [2] -1.7% | [3] -6.3% | [4] -8.75% | [5] -2.75% | [6] 20.1%

CC(=O)C1=C(O)C2(O)C(=O)c3c(c(C)c4ccc(C)c(O)c4c3O)CC2C(N)C1=O (centres undefined)
inactive: [1] 9.85% | [2] 38.1% | [3] 14.2% | [4] 11.7% | [5] 19% | [6] 4%

CCC[N+]1([O-])CCOCC1
inactive: [1] -8.2% | [2] -1.8% | [3] -5.55% | [4] 26.4% | [5] 14.3% | [6] -18.1%

COc1ccc(C(=O)C2CC(=O)NC2=O)cc1 (centres undefined)
inactive: [1] -11.6% | [2] -5.95% | [3] -1.8% | [4] -38.5% | [5] -0.7% | [6] -0.4%

Cc1cc(C)c(NC(=O)c2cc(C(=O)O)c(C(=O)Nc3c(C)cc(C)cc3C)cc2C(=O)O)c(C)c1
inactive: [1] 8.7% | [2] 2.5% | [3] -15.6% | [4] -7.1% | [5] 2.5% | [6] -1.55%

CNS(=O)(=O)c1ccccc1C(=N)c1ccccc1
inactive: [1] -0.3% | [2] -8.25% | [3] -27.6% | [4] -4.95% | [5] -45.9% | [6] -31.4%

CCOC(=O)CNC(=O)CNC(=O)CNS(=O)(=O)c1ccc(C)cc1
inactive: [1] -22.1% | [2] 15.2% | [3] 3.1% | [4] -28.5% | [5] 10.9% | [6] -45.8%

O=c1c2cc([N+](=O)[O-])ccc2n2n1Cc1ccccc1CC2
inactive: [1] -12.8% | [2] -0.9% | [3] -6.5% | [4] 21.5% | [5] 18.5% | [6] -16.4%

CC(=O)Nc1ncc(Sc2ccc([N+](=O)[O-])cc2)s1
inactive: [1] -6.5% | [2] -30.9% | [3] -8.35% | [4] 15.3% | [5] -11.8% | [6] 5.65%

O=C(/C=C(/CC(O)(c1ccccc1)c1ccccc1)Nc1ccccc1)c1ccccc1
inactive: [1] 10.3% | [2] -2.7% | [3] -6.4% | [4] 2.35% | [5] -1.2% | [6] -2.1%

CC(C)(C#N)OC(=O)c1cccc(C(=O)OC(C)(C)C#N)c1Sc1ccccc1
inactive: [1] 41.8% | [2] -2.6% | [3] -7.25% | [4] 7.55% | [5] -2% | [6] -1.55%

CCC1SC(N)=NC1c1ccccc1 (centres undefined)
inactive: [1] 22.2% | [2] 2.85% | [3] 31.9% | [4] 9.95% | [5] 14.1% | [6] 24.6%
